Screening data deposited in PubChem BioAssay by National Center for Advancing Translational Sciences (NCATS).
Shown are actives, neighbours in structure and some others; about 11% of the full set was active somewhere.
HPGD inh = qHTS Assay for Inhibitors of HPGD (15-Hydroxyprostaglandin Dehydrogenase); purified HPGD, NADH fluorescence kinetic, PGE2 substrate; Potency, µM, for inactives: at the highest dose activity change, negative = inhibition, actives largely listed as inhibitors; hit rate 4.3% among 150,000; AID 894, 2007; further: potency means the concentration at half of the fitted maximal effect
Target sequence (P15428 whole entry, looked up): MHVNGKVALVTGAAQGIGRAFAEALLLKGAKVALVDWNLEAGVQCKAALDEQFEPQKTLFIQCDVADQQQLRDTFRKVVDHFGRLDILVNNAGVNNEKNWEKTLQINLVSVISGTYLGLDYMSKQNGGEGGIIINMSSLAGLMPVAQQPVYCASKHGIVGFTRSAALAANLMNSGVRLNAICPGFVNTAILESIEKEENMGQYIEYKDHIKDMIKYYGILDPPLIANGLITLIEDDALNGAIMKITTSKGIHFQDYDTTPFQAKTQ
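20 nM HPGD preincubated 15 min at room temperature with compound in 50 mM Tris-HCl pH 8, 0.01% Tween 20. Started with 1 mM NAD+ and 30 uM prostaglandin E2; NADH fluorescence (360/450 nm) read 5 times over 30-s intervals, last minus first.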
12-hLO inh = qHTS Assay for Inhibitors of 12-hLO (12-human lipoxygenase); Polyunsaturated fatty acid lipoxygenase ALOX12 (Homo sapiens), P18054; purified 12-hLO, xylenol orange hydroperoxide absorbance; AID 1452, 2008; Potency, µM (top dose mostly 57.1 µM), for inactives: at the highest dose activity change, negative = inhibition, actives largely listed as inhibitors; hit rate 0.12% among 150,000; active means well fitted curve in the direction sought with a large enough effect; inconclusive means small, poorly fitted or top-dose-only effect, or another doubt; inactive means no such curve, though single readings can be large; an effect the other way counts as inactive or inconclusive; further: potency means the concentration at half of the fitted maximal effect; nearly all actives have a fitted effect of over 55% in size
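Hydroperoxide formation by human 12-lipoxygenase from 40 uM arachidonic acid was followed colorimetrically via ferric-xylenol orange complex, using the 573/405 nm absorbance ratio. Enzyme concentration was 150 nM, with 30 min reaction at room temperature.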
IMPase cell inh = qHTS Assay for Identifying the Cell-Membrane Permeable IMPase Inhibitors; Inositol monophosphatase 1 (Rattus norvegicus), P97697; CHO-M1 cells, IP1 accumulation, HTRF TR-FRET ratio; inhibition (IP1 accumulation), % at 46.1 µM; 120,000 tested, under 10 active; AID 901, 2007; active means well fitted curve in the direction sought with a large enough effect in the signal ratio, not every such curve was filed as active; inconclusive means small, poorly fitted or top-dose-only effect, or a change in a side signal; inactive means no such curve, though single readings can be large or run the other way; the % refers to the signal ratio;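 further: cells stimulated with carbachol in lithium chloride buffer; plate controls were DMSO basal wells for no effect and reference inhibitor wells for full effect; higher means more IMPase inhibition seen as more IP1 and lower FRET ratio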
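Measured: the HTRF emission ratio (665/620 nm) plus the 620 nm donor channel, each fitted to the Hill equation to give AC50. Cells were CHO-M1 given compounds up to 46 uM and a 30 min carbachol stimulation at 37C.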
IMPase Li cell = qHTS Assay for Identifying the Cell-Membrane Permeable IMPase Inhibitors: Potentiation with Lithium. CHO-M1 cells, IP1 TR-FRET (IP-One), carbachol + lithium. Potency, µM (top dose mostly 59.4 µM), inactives show top-dose activity, negative = IMPase inhibition, most hits filed as inhibitors. hit rate 0.35% among 210,000; active means well fitted curve in the direction sought with a large enough effect; inconclusive means small, poorly fitted or top-dose-only effect, or another doubt; inactive means no such curve, though single readings can be large; an effect the other way counts as inactive or inconclusive;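 further: IP1 builds up when IMPase is blocked and the TR-FRET signal falls; potency means the concentration at half of the fitted maximal effect; plate controls were basal vehicle for no effect and high inhibitor control for full effect; nearly all actives have a fitted effect of over 50% in size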
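CHO cells stably expressing M1 receptor (2000/well) were cultured 16–30 h, then exposed to compounds with a small lithium addition for 30 min at 37C. IP1 was measured by TR-FRET competition; AC50 from Hill fits.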
PNC assembly inh = High Content Assay for Compounds that inhibit the Assembly of the Perinucleolar Compartment; AID 2417, 2010; PC3M PTB-GFP, PNC prevalence imaging, 16 h; active compounds read low; activity change (PNC), negative = inhibition, % at 10 µM; hit rate 3.1% among 140,000;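 active means readout at or below -70, meaning at least 70% loss of cells showing the perinucleolar compartment, a nuclear body marking cancer cells; inconclusive means readout between -30 and a set limit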;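 further: plate controls were DMSO wells for no effect and camptothecin positive control wells for full effect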
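Read-out is percentage of cells bearing a perinucleolar compartment, from automated 20x imaging of fixed, Hoechst-stained PC3M PTB-GFP cells. Cells were seeded 4 h, then exposed 16 h to compound (23 nl of library stock) in duplicate plates.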
ALDH1A1 block = qHTS Assay for Inhibitors of Aldehyde Dehydrogenase 1 (ALDH1A1); Aldehyde dehydrogenase 1A1 (Homo sapiens), P00352; Purified ALDH1A1, NADH fluorescence, propionaldehyde substrate; Potency, µM (titrated, usually from 75.3 µM), without a hit: at the highest dose activity, negative = inhibition, hits mostly inhibitors; hit rate 7.3% among 220,000;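 further: potency means the concentration at half of the fitted maximal effect; plate controls were no enzyme wells and a reference inhibitor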
Target sequence (P00352 whole entry, looked up): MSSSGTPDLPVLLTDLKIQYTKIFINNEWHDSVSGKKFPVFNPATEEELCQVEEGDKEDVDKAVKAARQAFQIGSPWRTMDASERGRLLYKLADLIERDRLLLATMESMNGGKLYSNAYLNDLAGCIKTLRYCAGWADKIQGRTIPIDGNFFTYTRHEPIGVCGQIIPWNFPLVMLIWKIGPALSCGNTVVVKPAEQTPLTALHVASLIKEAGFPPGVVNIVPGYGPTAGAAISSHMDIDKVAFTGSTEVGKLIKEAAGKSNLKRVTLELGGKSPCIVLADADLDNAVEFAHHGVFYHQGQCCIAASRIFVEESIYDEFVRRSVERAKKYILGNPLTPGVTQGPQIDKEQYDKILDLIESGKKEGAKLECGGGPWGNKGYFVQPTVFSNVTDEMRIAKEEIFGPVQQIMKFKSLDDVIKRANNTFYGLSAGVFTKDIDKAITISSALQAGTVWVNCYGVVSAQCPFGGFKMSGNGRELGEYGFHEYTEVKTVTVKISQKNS
* = called active by the depositor; ? = inconclusive; · = no result shown; [ ] = dose if it differs, or a comment. Unless noted, the call rests on the fitted dose curve; in most records, active means well fitted inhibition curve with a large enough effect (not every such curve was filed as active); inconclusive means small, poorly fitted or top-dose-only effect, or another doubt; inactive means no such curve, though single readings can be large or run the other way. Unless noted, on the % scale 0 is the no-effect control and ±100 the full control effect.

SMILES | HPGD inh | 12-hLO inh | IMPase cell inh | IMPase Li cell | PNC assembly inh | ALDH1A1 block
CCc1ccc(C2CC(=O)c3c([nH]c(C(=O)OC4CCCC4)c3C)C2)cc1 (configuration not stated) | · | · | 7 | · | · | ·
Nc1nnc(SCC(=O)c2ccc([N+](=O)[O-])cc2)s1 | · | · | · | -3% | · | 2.8µM*
COc1cc(-c2cc(=O)c3ccccc3o2)ccc1O | 35µM* | -7% | -3 | 4% | · | -4%
CCn1c(CNC(=O)Cc2ccc(OC)cc2)nnc1SCC(=O)Nc1nccs1 | -4% | 0% | 11 | 10%[38.3 µM] | -20 | 14%
COc1ccc(NC(=S)NCCSc2ccc(Cl)cc2)c(OC)c1 | 16µM* | ? | 2 | 25% | -1 | 20µM*
CCn1c(SCC(=O)Nc2ccc(C(=O)OC)cc2)nc2cccnc21 | 3.5µM* | 7% | 4 | -5% | -23 | 1%
CCOC(=O)C1(C)/C(=N/Nc2ccc(S(N)(=O)=O)cc2)C(=O)C(=O)N1c1ccccc1 (configuration not stated) | · | · | · | 1% | · | 18µM*
CC[C@H](C)[C@H](NC(=O)[C@H](C)NC(=O)[C@H](CC(N)=O)NC(=O)[C@H](CCCCN)NC(=O)[C@H](Cc1ccccc1)NC(=O)[C@H](CC(C)C)NC(=O)[C@@H](NC(=O)[C@@H](NC(=O)[C@H](CC(C)C)NC(=O)[C@@H]1CCCN1C(=O)[C@@H](NC(=O)[C@H](CCC(N)=O)NC(=O)[C@H](CO)NC(=O)[C@H](CCCCN)NC(=O)[C@H](CCC(=O)O)NC(=O)[C@H](CO)NC(=O)[C@@H](NC(=O)[C@H](CCSC)NC(=O)[C@H](Cc1ccccc1)NC(=O)CNC(=O)CNC(=O)[C@@H](N)Cc1ccc(O)cc1)[C@@H](C)O)[C@@H](C)O)C(C)C)[C@@H](C)O)C(=O)N[C@H](C(=O)N[C@@H](CCCCN)C(=O)N[C@@H](CC(N)=O)C(=O)N[C@@H](C)C(=O)N[C@@H](Cc1ccc(O)cc1)C(=O)N[C@@H](CCCCN)C(=O)N[C@@H](CCCCN)C(=O)NCC(=O)N[C@@H](CCC(=O)O)C(=O)O)[C@@H](C)CC | · | · | · | 6% | · | 3%
COc1ccc(OC)c(-c2c3c([nH]c(=S)c2C#N)CCCC3)c1 | · | · | · | -8% | · | -9%
CC(=O)c1cccc(CN2CCCC(C(=O)c3ccc4c(c3)OCO4)C2)c1 (configuration not stated) | · | · | · | 43% | · | 28µM*
Cc1ccc(OCCCN2C(=O)C(=O)c3cccc(C)c32)cc1 | 18µM* | -26% | 6 | -29%[38.3 µM] | 64 | 0.071µM*
C=CCn1c(SCC(=O)NC23CC4CC(CC(C4)C2)C3)nc2cc(C(=O)O)ccc2c1=O | · | · | · | 4% | · | 13µM*
CCNc1ncc2nc(-c3ccc(Cl)cc3)c(=O)n(C[C@H]3CCCO3)c2n1 | · | · | · | 10µM* | · | ?
C#CCCCO/N=C1/C[C@@H](O)[C@@H](O)[C@@H]2[C@@H]3C(=O)N([C@@H](C)c4ccccc4)C(=O)[C@H]3CC[C@@H]12 | · | · | · | · | · | 8%[13.5 µM]
CCc1n[nH]c(=S)n1/N=C/c1cc(OC)cc([N+](=O)[O-])c1O | · | · | · | 12% | · | ?
CCCNC(=O)CSc1nc2ccc(OCC)cc2s1 | · | · | · | 15% | · | 3%
CCCCCCC(=O)Nc1ccc(C(=O)N2CCCC2)cc1 | 4µM* | -11% | -7 | 12%[38.3 µM] | ? | ?
Cn1c(C(=O)N2CCCc3ccccc32)cc2sccc21 | 16µM* | -22% | -6 | -12%[38.3 µM] | -8 | 7.9µM*
COCC(=O)N1CCC2(CCCN(c3cccc(-c4ccccc4)c3)C2)CC1 | -23% | -23% | · | 4% | · | ?
N#Cc1ccc(CSCC(=O)NN=C2CCCC2)cc1 | · | · | · | -1% | · | ?
O=C(O)c1ccc(S(=O)(=O)N(Cl)Cl)cc1 | -8% | -1% | · | 6% | · | ?
O=C(CSc1nnc(CNC(=O)c2c(F)cccc2Cl)o1)Nc1ccccc1F | · | · | 13 | · | · | ·
COC(=O)[C@@]1(Cc2ccc(F)cc2)[C@H]2c3cc(C(=O)N(C)C)n(CCN4CCOCC4)c3C[C@H]2CN1C(=O)c1ccccc1 | -9% | 5% | · | -4% | · | 2%
Cc1ccc(C)c(Sc2ccc(NC(=O)CCl)cc2)c1 | -11% | -3% | · | 7% | -12 | 0.89µM*
COC(=O)CCC(NC(=O)OCc1ccccc1)C(=O)NC(CC(C)C)C(=O)OC (configuration not stated) | -7% | 1% | 1 | -8%[38.3 µM] | 0 | 4%
SMILES | HPGD inh | 12-hLO inh | IMPase cell inh | IMPase Li cell | PNC assembly inh | ALDH1A1 block
COC(=O)C1=NNC2C(=O)N(c3ccc(C)cc3)C(=O)C12 (configuration not stated) | · | · | · | -11% | · | 2%
C[C@@]12C=CC(=O)C=C1CC[C@H]1[C@H]3CC[C@](O)(C(=O)CO)[C@]3(C)CC(=O)[C@@H]12 | -2% | -1%[25.6 µM] | 5[20.6 µM] | 2% | · | 2%[20.9 µM]
Cn1nc(SCC(=O)O)sc1=S | 14µM* | -4% | -2 | -5%[38.3 µM] | -10 | 3%
CN(C)Cc1ccccc1-c1ccc2ncnc(NC3CC3)c2c1 | -28% | 4% | · | 4% | · | -4%
Cc1noc(C)c1-c1cncnc1Nc1ccccc1 | · | · | · | 0% | · | ?
C=CC(=O)N1C(=O)c2ccccc2S1(=O)=O | -10% | · | · | 13% | · | -8%
CC(C)c1ccc(C2C(C#N)=C(N)N3C(=C2C#N)Sc2ccccc23)cc1 (configuration not stated) | ? | -6% | 0 | -14%[38.3 µM] | 45 | 0%
C=COCCNC(=O)Nc1ccc(Cl)c(Cl)c1 | 20µM* | -9% | 14 | 16% | 25 | -1%
COc1ccc(COC(=O)N/N=C2/C[C@@H](O)[C@@H](O)[C@@H]3[C@@H]4C(=O)N(Cc5ccc6c(c5)OCO6)C(=O)[C@H]4CC[C@@H]23)cc1 | · | · | · | · | · | -10%[13.5 µM]
Cc1ccc(S(=O)(=O)Nc2ccc(O)c3ncccc23)cc1 | · | · | · | 27% | · | 1.3µM*
COc1ccccc1N1C(=N)S/C(=C\c2ccc(-c3ccccc3C(=O)O)o2)C1=O | 25µM* | -3% | · | 2% | -26 | ?
O=C(CN(C1CC1)S(=O)(=O)c1ccc(S(=O)(=O)N2CCCCCC2)cc1)Nc1ccccc1 | 0% | -5% | 4 | 8%[38.3 µM] | ? | 5%
Brc1cc(Br)c2ncnc(N3CCCCC3)c2c1 | -5% | -10% | ? | 13µM* | 11 | -10%
CCOC(=O)c1cc(C(=O)OCC)c2cc(Br)ccc2n1 | -24% | -6% | ? | 10µM* | ? | ?
Cc1c(C(=O)NN)[nH]c2ccc([N+](=O)[O-])cc12 | · | · | · | · | · | 7.9µM*
Cc1noc(NS(=O)(=O)c2ccc(NC(=O)CSc3ncccn3)cc2)c1C | -6% | -3% | -15 | 20%[38.3 µM] | ? | 20µM*
O=C(Cn1cnc2ccccc21)OCC(=O)N1CCc2ccccc2C1 | -14% | -4% | 17 | 15%[38.3 µM] | 8 | 28µM*
O=C(CCNc1ccc(F)cc1)c1ccco1 | -2% | 7% | -2 | 22%[38.3 µM] | 2 | 1.4µM*
CCCc1cc(C(=O)Nc2cccnc2)no1 | -17% | -5% | 5 | 0%[38.3 µM] | -106* | -19%
CS(=O)(=O)N1CCC2(CCCN(C(c3ccccc3)c3ccccc3)C2)CC1 | 1% | -1% | · | 14% | · | 12%
Cc1ccc(Nc2nc(N)nc(CN3CCN(C(=O)c4ccco4)CC3)n2)cc1Cl | -25% | -14% | 1 | 4%[38.3 µM] | -5 | 7.9µM*
